# Assay outcomes deposited in PubChem by several laboratories.
# Rows were chosen to be rich in hits. Some 3.3% of all compounds tested hit in one or more screens of this group.
# Jurkat NFkB inh – inhibitors of induced NF-kB luciferase reporter, primary screen, TCR NF-kB activation inhibitor project, cell-based, luminescence, uHTS; Jurkat, PMA/ionomycin-induced NF-kB luciferase reporter; inhibition, % at 4 µM; 330,000 tested, 0.53% active; AID 435003, 2010; in the data active means inhibition above about 50%
# esBAF inh – Bmi1 luciferase reporter increase in mESCs, primary screen, esBAF inhibitor project, mouse ES cells, Bmi1 luciferase knock-in, single point | 24 h; 100% = twice the neutral-well signal | reporter increase, % at 12.5 µM | AID 602393, 2012 | 350,000 tested, 2% active; in the data active means activation above about 40%; inconclusive means no clear call, values can overlap the other calls;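 further: 0% = median of the plate's neutral control wells and 100% = double that signal; a rise in the Bmi1 reporter signal indicates esBAF inhibition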
# Gli-Sufu block – Gli-Sufu pathway antagonists, primary screen, luciferase luminescence, Sufu-KO-LIGHT cells, uHTS; inhibition, % at 5 µM; Sufu-KO-LIGHT fibroblasts, Gli luciferase reporter luminescence; AID 588413, 2011; 340,000 tested, 0.74% active;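 active means inhibition above about 55%, limit read from the data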;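 further: 0% = DMSO-treated cells and 100% = wells with medium but no cells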
# SMARCA2 activ – SMARCA2 (BRM) function activators, primary screen, cell-based, luminescence, high throughput. AID 652017, 2013. 370,000 tested, 1% active. activation, % at 9.1 µM. MG213 cells, MMTV-luciferase reporter, dexamethasone, overnight; in the data active means activation above about 7.8%;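 further: 0% = vehicle wells and 100% = reference activator wells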
# 697 NFkB inh – inhibitors of PMA/ionomycin-induced NF-kB reporter, 697 cells, primary screen, B-cell NF-kB inhibitor project, cell-based, luminescence, uHTS; 697 B-cell NF-kB luciferase reporter, 16 h; inhibition, % at 4 µM; 330,000 tested, 0.33% active; AID 435022, 2010; in the data active means inhibition above about 35%
# * = called active by the depositor; ? = inconclusive; · = no result shown.
SMILES,Jurkat NFkB inh,esBAF inh,Gli-Sufu block,SMARCA2 activ,697 NFkB inh
CCCCCc1ccc2cc(C#N)ccc2n1,·,48*,·,2,·
Cc1ccc(/C=N/NC(=O)c2c[nH]c3ccccc23)s1,-102,59*,6,6,-113
Cc1nnc(SCc2cccc3ccccc23)s1,-22,64*,-16,2,-69
COc1ccc(C(C(=O)Nc2ccc(F)cc2)N2CCN(c3ccncc3)CC2)cc1 (stereo not drawn),·,·,·,-1,·
CC1(C)CC(=O)C2=C(C1)Nc1ccccc1NC2c1ccc(F)cc1 (stereo not drawn),7,3,24,-1,-20
COc1ccc(N/C(C)=C/C(=O)c2ccccc2)cc1,-116,·,-75,-1,-81
Cc1ccc(NC(=O)c2ccc(Br)o2)cc1S(=O)(=O)N(C)C,-39,55*,-32,3,-7
Nc1c(-c2ccc(Cl)cc2)cnn1-c1cccc(C(F)(F)F)c1,-56,68*,-30,-1,-58
C[C@H]1CN([C@@H](C)CO)C(=O)c2cc(NC(=O)Cn3cnnn3)ccc2O[C@H]1CN(C)C,·,1,·,·,·
CCOCCn1c(CN(Cc2ccccc2)Cc2ccccc2)nc2c1c(=O)n(C)c(=O)n2C,-2,10,6,-1,-19
CC1=[N+](C)c2c(ccc3cccnc23)C1(C)C,·,·,87*,-7,·
CCOC(=O)c1c(C)oc2c1c1c(c3ccccc32)OCN(Cc2cccnc2)C1,·,74*,22,·,·
NC(=O)c1ccsc1NC(=O)COC(=O)c1ccc([N+](=O)[O-])o1,0,-8,2,3,7
COc1ccc(-c2cc(C)no2)cc1S(=O)(=O)N(C)c1ccc(C)c(C)c1,2,1,12,-4,-32
C[C@H](CO)N1C[C@H](C)[C@@H](CN(C)Cc2ccc(C(=O)O)cc2)Oc2ncc(C3=CCCCC3)cc2C1=O,·,-1,·,·,·
CCC(NC(=O)c1cc(COc2ccc(OC)cc2Cl)on1)c1ccncc1 (stereo not drawn),-40,47*,-35,-1,-48
O=C(N/N=C/C(Cl)=C/c1ccccc1)c1ccccc1F,-43,48*,-7,6,-68
COc1ccc2[nH]c(=O)c(CNc3cccc(C)c3)cc2c1,-90,56*,-40,4,-97
C[C@H](CO)N1C[C@H](C)[C@H](CN(C)CC2CCCCC2)OCCCC[C@H](C)Oc2ccc(NC(=O)NC3CCCCC3)cc2C1=O,·,3,·,·,·
CCn1c2ccccc2c2nnc(SCC(=O)NC(CC(C)C)C(=O)OC)nc21 (stereo not drawn),9,1,4,7.8*,16
O=C(O)C(=O)/C(=C\c1cccc2ccccc12)c1ccc2ccccc2n1,-17,·,-1,0,-7
O=C(NC1CC1)c1cc2cc3ccccc3nc2s1,-104,70*,-49,4,-63
O=C(/C=C/c1c(F)cccc1Cl)Nc1ccncc1,-51,62*,-6,1,-5
CCC(=O)N(C)C[C@@H]1Oc2ncc(-c3ccccc3OC)cc2C(=O)N([C@@H](C)CO)C[C@H]1C,·,-5,·,·,·
CC(Sc1cnc2ccccc2n1)C(=O)O (stereo not drawn),6,·,-6,-2,-7
SMILES,Jurkat NFkB inh,esBAF inh,Gli-Sufu block,SMARCA2 activ,697 NFkB inh
C[C@H]1CN([C@@H](C)CO)C(=O)c2cc(-c3ccc(F)cc3)cnc2O[C@H]1CN(C)C(=O)NC1CCCC1,·,1,·,·,·
Cc1nn(C)c(C)c1/C=C/C(=O)O,7,-3,-2,0,-12
COc1cccc(CNC(=O)C[C@H]2CC[C@@H]3[C@@H](COc4ccc(NC(C)=O)cc4C(=O)N3C)O2)c1,·,0,·,·,·
Cc1ccc(N=c2c([N+](=O)[O-])nn(-c3ccccc3)n2O)c(C)c1,-41,67*,-24,0,-39
Cn1cnc(CCNC(=O)C[C@@H]2CC[C@@H]3[C@H](COC[C@H](O)CN3C(=O)C3CC3)O2)c1,·,8,·,·,·
CCCC/C=C1\CCc2c([nH]c3ccccc23)C1=O,-36,?,-7,0,-4
CCc1ccc(NC(=O)c2cccnc2)cc1,-51,46*,-43,3,-30
CC(=O)c1sc(NCc2ccc(C)cc2)nc1C,-100,53*,-69,3,-91
Cc1cc(C(=O)NC2CCCCCCC2)ccc1[N+](=O)[O-],-45,66*,-58,6,-125
Cc1ccc(OCc2nc(-c3ccccc3)no2)c(C)c1,-138,64*,-1,4,-111
Cc1ccccc1CSCC(=O)Nc1ccccc1-c1ccccc1,6,·,24,-5,-7
CCCCNC(=O)N(C)c1nc2ccccc2s1,-76,64*,17,6,-65
Cc1ccccc1NC(=O)C(=O)Nc1ccccc1C,-62,45*,-66,3,-126
Cc1sc2nc(-c3ccc(Br)cc3)oc(=O)c2c1C,-46,55*,24,·,-68
COc1ccc2ccccc2c1/C=N/Nc1cccc(C(=O)O)c1,-16,66*,-25,1,-11
O=C(Nc1ccc(SC(F)F)cc1)c1ccc2c(=O)n3c(nc2c1)CCC3,-30,87*,·,-4,-67
COc1ccccc1N=c1oc2c(OC)cccc2cc1C(=O)NCc1ccco1,-5,52*,9,·,-4
C[C@@H]1CCCCO[C@@H](CN(C)C(=O)NC2CCCCC2)[C@H](C)CN([C@@H](C)CO)C(=O)c2cc(NC(=O)Nc3ccc(C(F)(F)F)cc3)ccc2O1,·,16,·,·,·
Cc1noc(C)c1COc1ccc(C(=O)OCC(=O)c2ccc3c(c2)OCCO3)cc1,13,-3,-10,-4,3
COc1cc(OC)cc(-n2nnnc2SCC(=O)N2CCCC2)c1,-3,-2,3,-2,15
O=c1cc(-c2ccccc2)oc2ccc(Cl)cc12,·,·,-128,3,·
Oc1ccc(Nc2ccc3ccccc3c2)cc1,·,49*,-8,2,·
COc1ccc(C(=O)Cn2c(=N)n(C)c3ccccc32)cc1,-124,87*,-37,5,-199
CSc1nc(SCC(N)=O)c2c3c(sc2n1)CN(C)CC3,-9,-1,99*,-1,-13
C[C@H](CO)N1C[C@H](C)[C@@H](CN(C)C(=O)Nc2ccc(F)cc2)OCCCC[C@H](C)Oc2ccc(NS(C)(=O)=O)cc2C1=O,·,5,·,·,·
